Source: PubChem BioAssay (NCI)
About 83,000 compounds went through this panel and 20% of them were active in at least one assay; those are over-represented in the sample as a whole.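 A percent growth of 40 corresponds to 60% growth inhibition; 0 means no net growth; -100 means all cells died. Active threshold: below 10.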 The source made the active and inactive calls.

What was measured:
Assay in all cases: NCI-60 one-dose screen, 48 h (100 = growth as untreated, 0 = no growth, -100 = all killed)
Conditions in all cases: 10 µM unless noted
[1] = tested on: NCI-H23 lung
[2] = tested on: NCI-H226 lung
[3] = tested on: NCI-H322M lung
[4] = tested on: HOP-62 NSCLC
[5] = tested on: NCI-H460 lung
[6] = tested on: HOP-92 NSCLC
[7] = tested on: NCI-H522 lung
[8] = tested on: A549/ATCC NSCLC
[9] = tested on: 786-0 renal
[10] = tested on: COLO 205 colon
[11] = tested on: DU-145 prostate
[12] = tested on: K-562 leukemia
[13] = tested on: MALME-3M melanoma
[14] = tested on: MDA-MB-231 breast
[15] = tested on: RXF 393 renal
[16] = tested on: SF-268 CNS
[17] = tested on: SF-295 CNS
[18] = tested on: SF-539 CNS
[19] = tested on: UACC-257 melanoma
[20] = tested on: M14 melanoma

Measured: growth

Cc1ccc(C(=O)N/N=C/c2cccc(Oc3ccccc3)c2)cn1
inactive: [1] 70.7% | [2] 66.9% | [3] 82.3% | [4] 71.6% | [5] 33.3% | [6] 71.6% | [7] 31.5% | [8] 54.1% | [9] 18.3% | [10] 65.2% | [11] 88.7% | [12] 23.8% | [13] 64.8% | [14] 65.3% | [15] 71.6% | [16] 79.1% | [17] 41.6% | [18] 72.9% | [19] 72.4% | [20] 50%

CCc1cccc2c1S/C(=C/c1ccc(Cl)cc1)C2=O
inactive: [1] 79.6% | [2] 87.2% | [3] 85.4% | [4] 80.9% | [5] 102% | [6] 83.5% | [7] 91.7% | [8] 97.4% | [9] 100% | [10] 108% | [11] 107% | [12] 80.1% | [13] 87.5% | [14] 87.6% | [15] 105% | [16] 93% | [17] 96.7% | [18] 89.1% | [19] 105% | [20] 99.1%

CCCCNc1nc(NN2C(=O)c3cccc4cccc(c34)C2=O)nc(-n2cnc3ccccc32)n1
inactive: [1] 88.7% | [2] 54.9% | [3] 92.7% | [4] 97.4% | [5] 102% | [6] 60.3% | [7] 89.5% | [8] 89.4% | [9] 97.7% | [10] 107% | [11] 98.6% | [12] 34% | [13] 105% | [14] 87.8% | [15] 74.8% | [16] 89.9% | [17] 88.9% | [18] 75.9% | [19] 99% | [20] 103%

Cc1nc(NC(=O)COc2ccc(/C=C3\Cc4ccc(Cl)cc4C3=O)cc2)sc1C
inactive: [1] 100% | [2] 99.2% | [3] 183% | [4] 102% | [5] 101% | [6] 88.9% | [7] 78.9% | [8] 105% | [9] 103% | [10] 120% | [11] 112% | [12] 106% | [13] 238% | [14] 93.7% | [15] 135% | [16] 119% | [17] 110% | [18] 101% | [19] 110% | [20] 114%

COc1ccc2c(c1)c(-c1ccc(-c3cn(C)c4ccc(OC)cc34)o1)cn2C
active: [7] -19.6% | [12] 2.25%
inactive: [1] 67.3% | [2] 82.7% | [3] 95.1% | [4] 93.2% | [5] 56.8% | [6] 38% | [8] 66.4% | [9] 83.2% | [10] 16.3% | [11] 107% | [13] 80.6% | [14] 69.1% | [15] 66.8% | [16] 71.8% | [17] 62.2% | [18] 18% | [19] 90% | [20] 71.2%

COc1ccc(C(=O)COC(=O)[C@H](C[Se][Se]C[C@H](NC(=O)c2ccc(Br)cc2F)C(=O)OCC(=O)c2ccc(OC)cc2)NC(=O)c2ccc(Br)cc2F)cc1
active: [1] -50.3% | [2] -69.5% | [3] 0.597% | [4] -72.4% | [5] -36.6% | [6] -27.9% | [7] -69.5% | [8] -3.84% | [9] -95.8% | [10] -45.6% | [11] -70.6% | [12] 9.64% | [13] -45.9% | [14] -57.5% | [15] -90.5% | [16] -54.3% | [17] -31.7% | [18] -93.9% | [19] -43.8% | [20] -73.9%

CCCCCCNC(=O)Oc1ccc(/C(=C(\C)c2ccc(Cl)cc2)c2ccc(OCCN3CCCCC3)cc2)cc1
inactive: [1] 48.5% | [2] 91.2% | [3] 84.9% | [4] 68.5% | [5] 23.8% | [6] 47.6% | [7] 69.1% | [8] 48.9% | [9] 23.7% | [11] 69.3% | [13] 31.6% | [14] 53.4% | [15] 24.1% | [16] 56.6% | [17] 48.2% | [18] 42.5% | [19] 18.6%
active: [10] -35.8% | [12] 1.22% | [20] -33.5%

O=C(Nc1ccc(I)cc1F)c1cc(I)ccc1O
inactive: [4] 16.8% | [8] 10.9% | [10] 91.1% | [11] 21.2% | [16] 13.6%
active: [1] -13.4% | [2] -4.51% | [3] -3.09% | [5] 2.89% | [6] -20.5% | [7] -5.05% | [9] 2.12% | [12] 7.64% | [13] -26.9% | [14] -34.7% | [15] -9.34% | [17] -34% | [18] 9.88% | [19] -17% | [20] 5.74%

CCOC(=O)C1=C(N)Oc2c(sc3c(C)cccc23)C1c1ccc(OC)cc1 (stereo not given)
inactive: [1] 46.4% | [2] 55.2% | [3] 50.9% | [4] 34.4% | [5] 21.9% | [6] 66.1% | [7] 17.1% | [8] 42.7% | [9] 49.3% | [10] 118% | [11] 50.5% | [12] 10.5% | [13] 43.9% | [14] 46.3% | [15] 29.8% | [16] 51% | [17] 19.4% | [18] 15.4% | [19] 46.8% | [20] 21.7%

COc1ccc(NC(=O)n2nc(/C=C\c3ccc(O)c(OC)c3)cc2/C=C\c2ccc(O)c(OC)c2)cc1
inactive: [1] 43.9% | [2] 87.2% | [3] 58.1% | [4] 32.7% | [5] 14.2% | [6] 89.1% | [8] 27.3% | [9] 32.1% | [10] 107% | [11] 27.2% | [13] 51.9% | [14] 36.5% | [15] 23% | [16] 41.8% | [17] 51.6% | [19] 75.2%
active: [7] -13.5% | [12] 9.25% | [18] 6.72% | [20] 4.97%

CCN(CC)Cc1cc(Nc2c3ccc(Cl)cc3nc3ccc(OC)cc23)ccc1O
inactive: [1] 65.7% | [2] 86% | [3] 62.5% | [4] 80.5% | [5] 34.9% | [6] 60.5% | [7] 39% | [8] 52.4% | [9] 47.3% | [11] 62.6% | [13] 112% | [14] 45.7% | [16] 43.9% | [17] 72.5% | [18] 58.7%
active: [10] 5.97% | [12] 3.14% | [15] -12.6% | [19] -39.4% | [20] -67.5%

Cc1ccc(NC2=C(Cl)C(=O)c3nc(C)ccc3C2=O)cc1
active: [1] -30.5% | [5] 9.01% | [6] -71% | [7] -25.7% | [11] -62.2% | [12] 6.64% | [13] -37.4% | [14] -80.3% | [15] -57.2% | [18] -85.6% | [19] -73.8%
inactive: [2] 38.1% | [3] 55.7% | [4] 75.2% | [8] 54.6% | [9] 21.6% | [10] 106% | [16] 66.8% | [17] 62.1% | [20] 29.1%

CCc1cccc2c3c(sc12)C(c1ccc(Cl)cc1)C(C#N)=C(N)O3 (stereo not given)
active: [10] 9.3% | [12] 6.13% | [15] -18.8% | [17] 2.87% | [18] -15.4% | [20] 5.36%
inactive: [1] 22.5% | [2] 41.2% | [3] 49.6% | [4] 36.9% | [5] 10.2% | [6] 66.7% | [7] 16.8% | [8] 34.6% | [9] 26.9% | [11] 19.3% | [13] 54.6% | [14] 31.6% | [16] 54.1% | [19] 80%

CNc1ccc(Nc2cccc(C)c2)c2c1C(=O)c1ccccc1C2=O
inactive: [1] 89.9% | [2] 93.1% | [3] 82.1% | [4] 102% | [5] 87.6% | [6] 28.9% | [7] 75.9% | [8] 97.7% | [9] 100% | [10] 105% | [11] 85% | [12] 92.7% | [13] 147% | [14] 96.1% | [15] 93.4% | [16] 87.5% | [17] 146% | [18] 99% | [19] 107% | [20] 122%

CCCCCCNC(=O)Oc1ccc(/C(=C(\C)c2ccc(Cl)cc2)c2ccc(OCCCN(C)C)cc2)cc1
active: [12] -28.4%
inactive: [1] 80.5% | [2] 110% | [3] 81.7% | [4] 97% | [5] 32.7% | [6] 58.6% | [7] 83.7% | [8] 63.5% | [9] 56.8% | [10] 23.8% | [11] 84.9% | [13] 68.6% | [14] 79.2% | [15] 80.1% | [16] 77% | [17] 97.5% | [18] 87.9% | [19] 60% | [20] 76.7%
